Mac1 fbg inh: blocks human CD11b/CD18 adhesion to fibrinogen | K562 CD11b/CD18 adhesion to fibrinogen, ATPlite luminescence; Mn2+ added to activate the integrin | AID 1497 | P05107+P11215 | 93,000 compounds, 0.54% hits | inhibition, % at 10 µM;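 active = primary inhibition of 50% or more at 10 µM, then 40% or more on retest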
MRP resist rev: compounds reversing MRP-mediated drug resistance; H69AR cells + 2 uM doxorubicin, CellTiter-Glo, 72 h; differential viability (reversal), % at 10 µM; 85,000 compounds, 0.04% hits; AID 602;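 active = viability drop by adding the cancer drug above about 55%, with treated viability meeting a 40% cutoff, limit read from the data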;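 note: viability without doxorubicin minus viability with 2 µM doxorubicin for each compound; larger differential means the compound sensitizes cells more to doxorubicin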
Smad3 inh: inhibitors of human Smad3 transcription factor binding; P84022; TR-FRET Smad3/Dy647-FoxH1 peptide binding, europium anti-His; inhibition, % at 25 µM; 88,000 compounds, 0.29% hits; AID 630;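 active = compounds that reduce the energy-transfer binding signal between the protein and its labelled peptide by more than half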;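 note: 0% = Smad3 plus labelled peptide maximal FRET and 100% = peptide-only background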
Target sequence (P84022 whole entry, looked up): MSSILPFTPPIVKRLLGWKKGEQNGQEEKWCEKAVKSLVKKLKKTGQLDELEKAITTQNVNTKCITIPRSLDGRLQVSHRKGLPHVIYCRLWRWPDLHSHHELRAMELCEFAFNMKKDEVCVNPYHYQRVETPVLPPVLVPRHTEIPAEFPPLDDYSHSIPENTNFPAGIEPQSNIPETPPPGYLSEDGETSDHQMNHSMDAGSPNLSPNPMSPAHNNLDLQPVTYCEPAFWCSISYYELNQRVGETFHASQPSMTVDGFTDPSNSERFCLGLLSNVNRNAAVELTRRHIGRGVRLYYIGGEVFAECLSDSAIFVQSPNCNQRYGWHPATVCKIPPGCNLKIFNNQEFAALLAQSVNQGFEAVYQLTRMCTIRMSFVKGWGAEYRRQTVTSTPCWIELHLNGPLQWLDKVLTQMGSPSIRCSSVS
Phagocytosis inh: inhibitors of macrophage phagocytosis | inhibition, % at 5 µM | 110,000 compounds, 0.07% hits | J774A.1 macrophage IgG-bead phagocytosis, imaging | AID 1029;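 active = inhibition above the mean of the plate negative controls plus 5 SD, cut at about 13% in these data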;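 note: phagocytic index as fraction of beads internalized from green versus red external bead signal; plate controls were DMSO negative control for no effect and cytochalasin-D positive control for full effect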
MRP-1 activ: MRP-1 activation; H69AR cells + doxorubicin, viability rescue, CellTiter-Glo; viability increase, % at 10 µM; 140,000 compounds, 0.61% hits; AID 799;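 active = viability gain under doxorubicin at or above a set limit, the compound median plus 3 SD, cut at about 4.7% in these data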;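 note: MRP-1 overexpressing cells given doxorubicin 25 µM after compound pretreatment; 18-22 h compound pretreatment then 72 h with doxorubicin before readout; 0% = doxorubicin-only wells and 100% = vehicle-treated cells without doxorubicin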
CD11b adhes enh: CD11b/CD18-fibrinogen binding enhancement. K562 CD11b/CD18 adhesion to fibrinogen, ATPlite luminescence. activation, % at 10 µM. 93,000 compounds, 0.07% hits;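 active = 10 µM primary screen giving 50% or more activity, confirmed by 40% or more on retest at that dose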
* marks the source's active call; other numbers are inactive results; x = no result given; + = active, no number; [ ] = another dose, or the depositor's remark. This is a sample that favours compounds with a hit; in the whole collection about 1.2% have one here.

SMILES	Mac1 fbg inh	MRP resist rev	Smad3 inh	Phagocytosis inh	MRP-1 activ	CD11b adhes enh
Cc1cc(C2=NNC(=NC3CC3)SC2)c(C)n1-c1ccccc1	97.8*	x	x	-3.4	-4.0	-4.9
COCc1cc(=O)n2[nH]c(-c3ccsc3-n3c(C)ccc3C)cc2n1	13.6	10.6	7.0	x	-1.9	-2.8
COc1ccc(-c2nn(CCC(=O)O)cc2/C=C/C(=O)O)cc1[N+](=O)[O-]	x	x	x	-5.5	-0.9	x
CCOC(=O)C(C)Sc1nnc(NC(=O)c2ccc(C)c([N+](=O)[O-])c2)s1 (stereo unspecified)	65.5*	x	x	-7.6	1.5	-4.8
O=C(O)CCCCCN1C(=O)/C(=C\c2ccncc2)SC1=S	x	x	x	-8.1	-4.6	x
O=C(O)C1C2CCC(O2)C1C(=O)Nc1cccc(F)c1 (stereo unspecified)	-5.9	x	x	-0.6	-3.3	-1.7
Cc1ccc(/C=C/C(=O)c2ccccc(=O)c2O)cc1C	x	x	x	-2.5	-4.9	x
C=CCOC(=O)C(C#N)c1nc2ccccc2nc1N1CCN(c2ccccc2OCC)CC1 (stereo unspecified)	-1.1	5.1	-2.4	-7.2	5.2*	4.5
CCOC(=O)c1ccc(N2CN=C3SCC(=O)N3C2)cc1	-2.2	-0.6	-1.6	2.3	5.8*	-1.6
CCCCNN	x	x	5.2	x	x	x
O=C(O)c1ccc(N/N=C/c2ccc(F)c(F)c2)cc1	-12.8	x	x	4.2	7.3*	-1.2
CC(C)(C)c1ccc(-c2nc(-c3ccncc3)no2)cc1	x	9.4	3.2	x	6.2*	x
COc1ccc(-c2ocnc2C(=O)Nc2ccccc2N2CCCCC2)cc1	12.1	-13.1	3.9	-0.3	7.2*	-0.9
O=C(COc1ccc(Br)cc1)c1ccc2c(c1)CCCC2	x	x	x	x	5.1*	x
Cc1cc(C)cc(-c2nc(-c3ccncc3)no2)c1	1.1	13.5	-5.2	x	-0.6	0.4
CN(C)c1nc2n(c(=S)n1)CCS2	-0.9	8.1	-3.2	1.0	-0.2	-3.2
COC(=O)Nc1cc(C(F)(F)F)ccc1N1CCN(c2ccccc2)CC1	9.9	-3.4	0.6	90.0*	1.5	-6.3
Clc1ccc(OCc2nnnn2-c2ccccc2)cc1	x	x	x	-6.4	7.3*	x
CN(CC(=O)N1CCCC1)S(=O)(=O)c1cc(Cl)ccc1Cl	-2.1	7.6	-7.3	25.2*[artifact]	1.2	-3.8
N=C(N)SCc1nc2ccccn2c1Br	-0.5	x	x	-11.9	7.9*	2.1
O=C(Nc1cccn(Cc2c(Cl)cccc2Cl)c1=O)c1c(Cl)cccc1Cl	x	x	x	x	9.2*	x
Cc1ccc2nc(-c3cccc(N)c3)oc2c1	58.8*	5.5	9.1	1.0	-1.0	-3.1
CC(C)(C)c1nnc(SCC(=O)c2ccccc2)n(N)c1=O	x	x	x	-3.6	-2.2	x
COc1ccccc1-c1nnc(SC2CCc3ccccc3NC2=O)s1 (stereo unspecified)	x	1.0	13.6	x	6.3*	x
Cc1ccc2[nH]c3c(NCc4ccco4)ncnc3c2c1	76.2*	-6.9	-5.0	-0.3	-2.5	-6.7
SMILES	Mac1 fbg inh	MRP resist rev	Smad3 inh	Phagocytosis inh	MRP-1 activ	CD11b adhes enh
Cc1nc2cc(-c3ccsc3-n3c(C)ccc3C)[nH]n2c(=O)c1Cl	88.7	-10.0	-1.0	x	6.0*	-6.5
CCOC(=O)N1CCN(c2ccc(Cl)cc2)CC1	x	x	x	7.0	2.0	x
O=C1N/C(=N/c2ccccn2)SC1Cc1ccccc1 (stereo unspecified)	-2.2	1.8	5.9	2.1	2.2	-3.3
NNC(=O)CNC(c1ccccc1)c1cc(Br)ccc1NC(=O)c1cccc(Cl)c1 (stereo unspecified)	x	x	x	4.2	11.1*	x
Cc1cc(Cc2cc(C)c(N)cc2N)c(N)cc1N	x	x	102.1*	x	x	x
CC1=NC(=O)C(N=Nc2cccc3ccccc23)N1c1ccccc1 (stereo unspecified)	x	-12.6	-9.2	x	x	x
O=C(Nc1ccccc1[N+](=O)[O-])C1=C(O)CCn2c1nc1ccccc12	4.6	-15.2	50.5*	-0.7	-1.0	-0.8
O=C1[C@@H]2[C@H](Cc3ccc(O)cc3)N[C@]3(C(=O)Nc4ccccc43)[C@@H]2C(=O)N1c1ccc(F)cc1	-9.7	10.8	2.3	-0.6	5.7*	-1.6
Cc1ccc2c(c1)c1c3n2CCCN(Cc2ccccc2)C3CCC1 (stereo unspecified)	-1.3	-20.6	5.6	37.5*[artifact]	-1.5	2.4
O=c1[nH]c(Nc2ccccc2)cc2ccccc12	x	-3.5	57.8*	x	-1.3	x
Cc1nn(Cc2c(F)c(F)c(F)c(F)c2F)c(C)c1NC(=O)c1ccc(COc2ccccc2Cl)o1	x	x	x	x	1.5	x
Cc1ccc(NC(=O)CSc2nnc(-c3cnccn3)n2-c2ccccc2)cc1	-4.3	x	x	-1.7	-1.9	-1.9
Cc1ccc(OCC(O)CNS(=O)(=O)c2ccccc2C(=O)N2CCCCC2)cc1 (stereo unspecified)	2.6	-8.1	10.4	0.8	-1.9	0.6
Cc1ccc(S(=O)(=O)Nc2nc3ccccc3nc2NCc2ccc3c(c2)OCO3)cc1C	60.4	x	x	-2.0	5.9*	-4.6
Cc1ccccc1Cn1nc(C)c(NC(=O)c2noc3c2CCc2ccccc2-3)c1C	-31.7	22.9	6.0	-0.4	5.2*	8.4
Cc1cc(C(F)(F)F)c(C#N)c(=O)[nH]1	x	9.6	20.8	x	0.1	x
Cc1ccc2nc(-c3cccc(-c4nc5ccc(C)cc5o4)n3)oc2c1	x	-0.1	-8.0	x	x	x
N=C(N)SCCN1CCCCC1	x	x	18.9	x	x	x
O=c1c[n+](CC[n+]2cc(=O)o[nH]2)[nH]o1	x	x	-4.5	x	x	x
N[C@@H](CNO)C(=O)O	x	x	-1.3	x	x	x
O=C(O)[C@H]1CCCC[C@@H]1c1c2ccc(=O)c(O)c-2oc2c(O)c(O)ccc12	x	x	101.2*	x	x	x
O=C(c1ccc(COc2ccc(Br)cc2)o1)N1N=C(C(F)F)CC1(O)C(F)F (stereo unspecified)	x	x	x	-5.9	5.5*	x
Cc1nc([N+](=O)[O-])c(Br)n1CC(=O)c1ccc2ccccc2c1	-17.7	-0.4	4.6	+	-5.8	1.8
O=C(c1cnn2c1NC(c1ccc(Br)cc1)CC2C(F)(F)F)N1CCN(C23CC4CC(CC(C4)C2)C3)CC1 (stereo unspecified)	x	11.5	-3.0	x	-3.5	x
CC(C)C(=O)N1CCN(c2ccccc2NC(=O)c2cccc(Cl)c2)CC1	x	78.1*	2.2	x	-2.8	x
O=[N+]([O-])c1cccc(/C=N/NC2=CS(=O)(=O)C=C2)c1	x	x	6.2	x	x	x
O=C(O)[C@@H]1[C@H]2C[C@@H]3[C@@H](OC(=O)[C@@H]31)[C@H]2Br	x	x	-9.4	x	x	x
Cc1cccc(C(=O)NNC(=O)CN2C(=O)c3ccccc3C2=O)c1	-13.4	x	x	-6.0	4.8*	8.0
O=C(NC(=S)Nc1ccccc1N1CCOCC1)c1ccc(-c2cccc(Cl)c2)o1	2.2	x	x	-1.0	5.2*	-4.8
NNC(=O)CNC(c1ccccc1)c1cc(Br)ccc1NC(=O)c1ccc(Br)cc1 (stereo unspecified)	x	x	x	-5.6	-0.1	x

Screens from PubChem BioAssay.
